Assay outcomes as filed in PubChem.
Vaccinia Venus: vaccinia inhibition (Venus reporter); AID 720580; Potency, µM (top dose mostly 36.5 µM), for the others: at the highest dose activity change, negative = inhibition, usual class: inhibitors; Vaccinia virus Venus reporter expression, fluorescence; actives 0.46% (n = 330,000); calls by dose curve; tested in A549 cells; further: nearly all actives have a fitted effect of over 30% in size
VACV mCherry inh: inhibitors of vaccinia virus infection (mCherry reporter signal). Potency, µM (top dose mostly 36.5 µM), without a hit: top-dose activity change, negative = inhibition, actives largely listed as inhibitors. actives 0.63% (n = 310,000). Vaccinia virus mCherry reporter infection, fluorescence; calls by dose curve; tested in A549 cells; further: nearly all actives have a fitted effect of over 35% in size
Pf growth 96h: P. falciparum growth inhibition at 96 hours | P. falciparum luciferase reporter growth, 96 h | Potency, µM (series often up to 28.7 µM), inactives show at the highest dose activity change, negative = inhibition, hits mostly inhibitors | actives 6.9% (n = 320,000) | AID 504834
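Plates of compound plus infected erythrocytes (2% hematocrit, 0.05% parasitemia final) incubate 96 hours, 37 C, 5% CO2. Detection reagent added; reduced luminescence from the parasites' luciferase reporter flags inhibition.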
Pf growth 48h: inhibits P. falciparum growth in the first generation, 48 h. P. falciparum luciferase growth in erythrocytes, 48 h. AID 504832. actives 5.9% (n = 310,000). Potency, µM (titrated, usually from 28.7 µM), for inactives: at the highest dose activity change, negative = inhibition, actives largely listed as inhibitors
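Read-out is firefly luciferase luminescence from an integrated reporter in P. falciparum, so falling signal marks reduced parasite growth. Infected erythrocytes were at 2% hematocrit and 0.1% parasitemia (final) in Albumax-supplemented RPMI 1640.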
AMA1-RON2 inh: inhibitors of Plasmodium falciparum AMA1-RON2 interaction | Potency, µM (series often up to 58.2 µM), for inactives: at the top dose activity change, negative = inhibition, usual class: inhibitors | AlphaScreen AMA1-biotinylated RON2 peptide binding | actives 0.2% (n = 360,000);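 further: 0% = vehicle wells and -100% = peptide control; nearly all actives have a fitted effect of over 45% in size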
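AMA1 (3D7) with his tag at 25 nM final met compounds first, then biotinylated RON2 peptide at 25 nM; detection used donor plus acceptor beads, 10 µg/mL apiece, read by AlphaScreen after 30 min at room temperature.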
Starred values were filed as active, the others as inactive; i = inactive; ? = inconclusive; . = not tested or not shown; [ ] = another dose, or the depositor's remark. Most compounds without a hit are left out; they make up all but 8.7% or so of the library. Unless noted, the call rests on the fitted dose curve; in most records, active means well fitted curve in the direction sought with a large enough effect; inconclusive means small, poorly fitted or top-dose-only effect, or another doubt; inactive means no such curve, though single readings can be large; an effect the other way counts as inactive or inconclusive. Unless noted, on the % scale 0 is the no-effect control and ±100 the full control effect; potency means the concentration at half of the fitted maximal effect.

SMILES	Vaccinia Venus	VACV mCherry inh	Pf growth 96h	Pf growth 48h	AMA1-RON2 inh
O=C(Cc1ccccc1Cl)Nc1cc(S(=O)(=O)N2CCOCC2)ccc1N1CCOCC1	-16.7%	-0.6%	10.4µM*	?	-7.2%[11.6 µM]
COc1ccc(Br)cc1CN(C)C(=O)Cc1ccc(OC)c(S(=O)(=O)N2CCOCC2)c1	.	.	6.57µM*	?	-3.5%
Cc1ccc2c(c1)N(C(=O)N1CCC(C(=O)NCc3ccco3)CC1)CC(C)O2 (stereo unspecified)	-7.9%	-10.8%	.	.	.
COc1ccc(NS(=O)(=O)c2cc(NC(=O)c3ccco3)ccc2N2CCCCC2)cc1	?	?	9.28µM*	?	-9.9%
COc1ccccc1-c1sc2cc3c(cc2c1C#CCO)OCO3	-8.1%	0.0%	?	?	-0.5%
COc1ccc(C2c3c(ncn(CCCO)c3=N)Oc3ccc4ccccc4c32)cc1OC (stereo unspecified)	-27.8%	i	1.65µM*	13.1µM*	-21.5%
CCOC(=O)C1=C(C)NC(SCC(=O)O)=C(C#N)C1c1ccco1 (stereo unspecified)	-4.1%	.	3.5%	16.3%	-2.9%
CCOc1ccc2nc(SCC(=O)Nc3cccc(S(=O)(=O)NC4=NCCCCC4)c3)[nH]c2c1	-13.8%	i	?	11.7µM*	23.2%
Cc1cc(C)c(NC(=O)CCS(=O)(=O)c2cc3c(cc2Cl)NC(=O)CO3)c(C)c1	-5.0%	-17.9%	.	.	.
COc1ccc(OC)c(NC(=O)CCc2nc(-c3ccc(C)cc3)no2)c1	-9.2%	-4.9%	.	.	.
CC(C)N(CC#CCC(O)(c1ccccc1)c1ccccc1)CCO	-11.3%	-9.4%	?	-30.0%	-15.5%
Cc1cc(NC(=O)c2ccccc2)ccc1NC(=O)c1ccccc1Cl	.	.	-5.8%	0.9%	13.2%
COC(=O)Cc1cc(=O)[nH]c(/N=C(\N)Nc2ccc(C(C)C)cc2)n1	-1.5%	-1.8%	0.828µM*	23.9%	59.1%
CCCCCCSc1cc(-c2nc3cc(C)ccn3c2NCCCC)ccc1OC	?	-28.3%	?	9.28µM*	16.8%
CCn1cnc2c(Nc3cc(F)cc(F)c3)nc(C#N)nc21	.	.	0.294µM*	0.828µM*	.
Cc1cc(C)nc(/N=C(/NC(=O)c2ccccc2)Nc2ccccc2)n1	-6.6%	-11.0%	.	-0.7%	4.5%
Cc1ccc(C2SCC(=O)N2Cc2cn3ccsc3n2)o1 (stereo unspecified)	-9.4%	-17.4%	14.7µM*	-11.0%	29.0%
N#Cc1c(C(F)(F)F)cc(-c2cccs2)nc1SCC(=O)Nc1cccc(C(F)(F)F)c1	-24.7%	?	.	.	.
COc1ccc(CC(NC(C)=O)C(=O)NC2CCN(c3c(Cc4ccccc4)c(C)nc4ncnn34)CC2)c(OC)c1 (stereo unspecified)	.	.	54.8%	18.4%	-1.6%
CCOc1ccccc1/C=C/c1onc(C)c1S(=O)(=O)N1CCC(C(=O)NC(C)(C)C)CC1	.	.	53.6%	14.7µM*	-8.2%
Cc1cccc(Cn2ccn(Cc3ccc(Cl)cc3)c(=O)c2=O)c1	-4.6%	-1.6%	.	.	.
COc1ccc(C2(c3ccc(O)cc3O)CC(c3ccccc3Cl)NC(=S)N2)cc1 (stereo unspecified)	-6.1%	-18.1%	-0.8%	11.7µM*	47.7%
COc1ccc(-n2cc(CNCCc3nc(C)cc(C)n3)c(-c3ccccc3Cl)n2)cc1	-13.3%	i	?	11.7µM*	-25.6%
COc1cc2ccccc2cc1C(=O)N1CCCC1	-6.0%	i	-14.5%	106.9%	-3.0%
CCOC(=O)c1c(S(=O)(=O)N2CCC(C(=O)Nc3cccc(C#N)c3)CC2)c(C)n(C)c1C	-1.7%	-8.2%	.	.	.
O=C(O)CNc1nc(-c2ccccc2)c2cc([N+](=O)[O-])ccc2n1	4.0%	-7.3%	14.8%	6.2%	-2.8%
CCCCNc1c(-c2ccc(-c3ccc(OC)cc3)c(OC)c2)nc2ccccn12	?	31.6µM*	.	.	-13.2%
Cc1ccc(Cn2c(=O)n(-c3ccc(C)c(C)c3)c(=O)c3c(C)c(C)sc32)cc1	-10.4%	-7.7%	.	.	.
